Assay results: PubChem BioAssay AID1016 (Sanford-Burnham Center for Chemical Genomics, 2008)
Among all 200,000 compounds or so, about 330 (0.17%) were called active. Only a selection was taken, and actives are over-represented in it overall. Unmarked numbers belong to inactive results.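 How the source made its calls: active means activation factor of 2 or more at 20 µM, a signal rise over negative controls twice the positive control's; inactive means the rest.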

test system: alkaline phosphatase, intestinal [Bos taurus]; assay: bovine intestinal alkaline phosphatase activators, primary screen, biochemical, bovine IAP, CDP-star luminescence (AID 1016); conditions: purified bovine IAP, 30 min, at 20 µM, stronger effect = higher value, fold of DMSO-control signal, blank-subtracted

Row | Compound | activation factor
1 | O=C(O)c1cccc(N=NN2CCCCCC2)c1 | 1.1
2 | O=C(O)c1n[nH]nc1-c1ccccc1 | 0.9
3 | O=C(NCc1cccs1)c1ccc(Br)o1 | 1
4 | CCCOc1ccc(Cn2ccnc2)cc1[N+](=O)[O-] | 0.2
5 | NS(=O)(=O)c1ccc(NC(=O)COC(=O)c2ccco2)cc1 | 1
6 | Clc1ccc(-c2nc3ccccn3c2CN2CCSCC2)cc1 | 1
7 | CC(NC(=O)c1ccc(N2CCNCC2)c([N+](=O)[O-])c1)C12CC3CC(CC(C3)C1)C2 (stereo not drawn) | 1.1
8 | O=C(Nc1nnc(C2COc3ccccc3O2)o1)c1ccc(F)cc1 (stereo not drawn) | 1
9 | CC1=CC=CC2=N/C(=N\S(=O)(=O)c3ccc(F)cc3F)c3ccccc3CN12 | 0.9
10 | C1=C(CCNc2ncnc3c2cnn3-c2ccccc2)CCCC1 | 0.9
11 | CCN(CC)S(=O)(=O)c1ccc(OC(C)C)c(N)c1 | 1
12 | CC(=O)c1ccc(NC(=O)C(C)NCc2ccc(Cl)cc2)cc1 (stereo not drawn) | 0.9
13 | CCOc1cc(NC(=S)NCc2ccco2)c(OCC)cc1NC(=O)c1ccco1 | 1
14 | CC(C)OC(=O)CN1CCN(c2ccc(Cl)cc2)CC1 | 1.1
15 | Cc1cc2ccccn2c1C(=O)c1cccc(S(=O)(=O)N2CCOCC2)c1 | 1
16 | COc1cccc(C(=O)Nc2cc3c(cc2Br)OCCCO3)c1 | 1.1
17 | O=C(COC(=O)c1cc([N+](=O)[O-])ccc1NCc1ccccc1)NC1CCCCC1 | 1
18 | Cc1ccc(S(=O)(=O)Nc2nc(N)n(-c3ccccc3)n2)cc1 | 1.2
19 | O=C(N/N=C/c1cccc([N+](=O)[O-])c1)C1CC(=O)N(c2ccc(Br)cc2)C1 (stereo not drawn) | 0.7
20 | CC(=O)N1CCN(S(=O)(=O)c2ccc(C)c([N+](=O)[O-])c2)C1C(C)C (stereo not drawn) | 1
21 | COCCCNC(=O)Cn1cc(/C=C(\C#N)C(=O)N2CCN(c3ccccc3)CC2)c2ccccc21 | 1
22 | CC1Cc2ccccc2N1C(=O)CSc1nnc(C2CC2)n1C (stereo not drawn) | 1
23 | O=C(OCC(=O)c1c[nH]c2ccccc12)c1cccc(O)c1 | 1.2
24 | COc1ccc(CCNC(=O)CSc2nnc3ccc(-c4ccncc4)nn23)cc1 | 1.1
25 | COc1ccccc1N1CCN(c2ccc([N+](=O)[O-])nc2)CC1 | 1
26 | Cc1ccc(S(=O)(=O)/N=C(/Nc2ccc3[nH]c(=O)[nH]c3c2)c2ccccc2)cc1 | 0.9
27 | CCCN(CCC)CCCNC(=O)CNC(=O)c1nn(-c2ccc(OC)cc2)c(=O)c2ccccc12 | 1.1
28 | CCn1c(C(C)C)n[nH]c1=S | 0.9
